# BAZ2B block: BAZ2B (human) inhibition; Q9UIF8; AlphaScreen BAZ2B-H3K14Ac peptide displacement; Potency, µM (titrated, usually from 114 µM), inactives show top-dose activity change, negative = inhibition, hits mostly inhibitors; actives 4.4% (n = 360,000); AID 504333; note: % is set by controls: 0 for no effect and ±100 for the full control effect; nearly all actives have a fitted effect of over 60% in size
#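 In this displacement format the biotinylated H3(5-23) peptide acetylated at Lys14 serves as ligand at 50 nM, with BAZ2B at 50 nM in PBS pH 7.4 containing 0.01% Tween-20. Donor and acceptor beads are 10 ug/mL final.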
# JMJD2A Tudor inh: JMJD2A Tudor domain (human) inhibition; AlphaScreen JMJD2A-Tudor / H3K4me3 peptide binding; actives 4.4% (n = 390,000); Potency, µM (doses to about 114 µM), without a hit: top-dose activity change, negative = inhibition, usual class: inhibitors; O75164; note: % is set by controls: 0 for no effect and ±100 for the full control effect; nearly all actives have a fitted effect of over 50% in size
# HP1b chromo inh: HP1-beta chromodomain-methylated histone interaction inhibition; AID 540317; AlphaScreen HP1-beta / biotin-H3K9me3 peptide binding; actives 0.56% (n = 390,000); P83916; Potency, µM (series often up to 114 µM), without a hit: at the highest dose activity change, negative = inhibition, actives largely listed as inhibitors; note: nearly all actives have a fitted effect of over 70% in size
#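 AlphaScreen: HP1-beta (50 nM) preformed 30 min with biotin-H3(1-18)K9me3 peptide (50 nM) in PBS pH 7.4, 0.01% Tween-20. Compound added for 30 min at RT, then streptavidin donor/nickel chelate acceptor beads (10 ug/mL) for 30 min.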
# G9a block: inhibitors of human histone lysine methyltransferase G9a. G9a H3K9 monomethylation, AlphaScreen, 2 h. actives 8.8% (n = 350,000). Q96KQ7. Potency, µM (top dose mostly 102 µM), for the others: top-dose activity, negative = inhibition, actives largely listed as inhibitors; note: % is set by controls: 0 for no effect and ±100 for the full control effect; nearly all actives have a fitted effect of over 75% in size
#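 Compounds were preincubated with 20 nM G9a for 15 min, after which biotinylated H3K9 peptide (500 nM) and SAM (20 uM) started a 2 h room-temperature reaction. Monomethylated product was quantified by antibody-based AlphaScreen chemiluminescence.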
# Sfp PPTase inh: blocks B. subtilis Sfp PPTase activity; actives 3.5% (n = 310,000); Q9F4F7; Potency, µM, without a hit: largest response in the series, negative = inhibition, hits mostly inhibitors; AID 1490; Biochemical Sfp PPTase activity, qHTS;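 note: the enzyme is Sfp with the accession as filed and its product quenches rhodamine fluorescence; 0% = enzyme reaction without inhibitor and -100% = no enzyme wells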
#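 Fluorescence-quenching assay with 15 nM Sfp, 5 uM rhodamine-CoA and 12.5 uM BHQ-2-labelled ybbR peptide in pH 7.6 Hepes/MgCl2 buffer. Enzyme was pre-incubated with compound for 15 min at room temperature. Rate was taken from the 30-min fluorescence change (525/598 nm).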
# TDP1 inh: inhibitors of human tyrosyl-DNA phosphodiesterase TDP1. Q9NUW8. recombinant TDP1, AlphaScreen DNA substrate cleavage. Potency, µM (doses to about 130 µM), for the others: at the highest dose activity change, negative = inhibition, actives largely listed as inhibitors. actives 0.28% (n = 350,000); note: % is set by controls: 0 for no effect and ±100 for the full control effect; nearly all actives have a fitted effect of over 40% in size
#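 Steps: enzyme plus compound, 15 min RT; add biotin/phosphotyrosine-FITC oligonucleotide (15 nM final), react 5 min; add donor/acceptor beads (10 ug/ml final), 10 min; read AlphaScreen. Tdp1 at 1 nM final.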
# The depositor's hits bear a star; u = inconclusive; x = no result shown; [ ] = remark or other dose. The list is not random: actives were taken first. Their share in the collection is about 12%. Calls come from the whole dose curve; as a rule, active = well fitted curve in the direction sought with a large enough effect; inconclusive = small, poorly fitted or top-dose-only effect, or another doubt; inactive = no such curve, though single readings can be large; an effect the other way counts as inactive or inconclusive. Potency is the fitted concentration of half-maximal effect.
SMILES,BAZ2B block,JMJD2A Tudor inh,HP1b chromo inh,G9a block,Sfp PPTase inh,TDP1 inh
CC(c1ccco1)N(C(=O)c1ccccc1NS(=O)(=O)c1cc([N+](=O)[O-])ccc1Cl)c1ccccn1 (centres undefined),79µM*,25µM*,-12%,4µM*,u,0%
O=C(Nc1cc(Cl)ccc1-n1cncn1)C1CC1,-38%,-9%,31%,-21%[12.7 µM],x,x
CCOc1ccccc1N1CCN(C(=O)c2cc3cc(OC)ccc3[nH]2)CC1,u,u,-9%,35µM*,-26%,x
Cc1ccc(OCC(COCc2ccccc2)NC(C)C)cc1 (centres undefined),x,1.4µM*,u,x,x,x
CCN(CC)Cc1oc(-c2ccccc2)cc1C(=O)O,-6%,56µM*,-8%,x,-18%,-8%
COc1c2c(c(OC)c3c1c(=O)c1ccccc1n3C)OCO2,x,8%,55%,x,x,x
Cc1sc(NC(=O)CN2CCCC2)nc1-c1ccc2c(c1)CCN2C(=O)c1cccc(F)c1,u,u,-10%,u,-4%,14%
CCc1ccc(NC(=O)CC(c2cc(OC)c(OC)c(OC)c2)N2Cc3ccccc3C2=O)cc1 (centres undefined),-14%,-12%,17%,1%[59 µM],x,6%
Cc1nc2ccc(NC(=S)N3CCCC3)cc2nc1C,-12%,-8%,26%,x,-21%,5%
CN(Cc1ccc(Cl)s1)C(=O)CN1C(=O)N(C)C2(CCCCC2)C1=O,-6%,-12%,15%,7%,x,0%
O=C(/C=C/c1ccc2c(c1)OCO2)Nc1nc2ccc(F)cc2s1,1%,4%,12%,16%[59 µM],-3%,x
CN1CCN(C(=O)CSc2nc(-c3cccs3)ccc2C#N)CC1,1%,u,17%,40µM*,u,7%
Cc1ccc2cc(CN(CCN3CCOCC3)Cc3nnnn3Cc3ccco3)c(=O)[nH]c2c1C,7%,-7%,38%,56µM*,-25%,4%
COCCCn1c(SCC(=O)NC2CCS(=O)(=O)C2)nnc1-c1ccc(Cl)cc1 (centres undefined),-8%,6%,39%,15%[12.7 µM],x,0%
COCCCNC(=S)Nc1ccc(C)cc1,-1%,4%,14%,4%,10%,x
O=C(CSc1nc(-c2ccccc2)cn1-c1ccccc1F)Nc1ccc(F)cc1,u,u,-9%,u,x,10%
Cc1oc(-c2ccc(Cl)cc2)cc1-c1nn2c(-c3ccoc3C)nnc2s1,4%,u,-25%,u,10µM*,x
O=C(c1ccc(-c2ccccc2)cc1)c1ccc([N+](=O)[O-])cc1,-38%,x,x,56µM*,13%,10%
O=C(O)c1ccc(/C=C2\SC(=S)N(Nc3ccccc3)C2=O)cc1,u,-23%,-5%,50µM*,-24%,-11%
Cc1ccc2c(c1)NC(=O)C(CC(=O)NCCN(C)C)O2 (centres undefined),0%,-15%,49%,45µM*,-21%,0%
Cc1ccc(C)c2[nH]c(=O)c(C(c3nnnn3Cc3ccccc3)N3CCc4ccccc4C3)cc12 (centres undefined),-23%,-32%,19%,3.2µM*,u,-1%
O=C(CCc1ccccc1)NNC(=O)c1cc(Cl)ccc1O,7%,-1%,36%,x,30%,x
COc1ccc(-c2cc(C(=O)Nc3c(C(=O)c4ccc(Cl)cc4)oc4ccccc34)no2)cc1,u,-12%,21%,4%[59 µM],x,2%
O=C(NC(=S)N1CCN(C/C=C/c2ccccc2)CC1)c1ccco1,-34%,-20%,10%,45µM*,14%,6%
